According to PubChem BioAssay (NCI):
About 79,000 compounds went through this panel and 15% of them were active in at least one assay; those are over-represented in the sample as a whole. No stated cut-off is given here; in the data, active means growth inhibition above about 70%; inactive means the rest.

Key:
[1] = NCI Yeast Anticancer Drug Screen. Data for the rad50 strain (AID 155);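 further: 0% = growth of vehicle-only cultures of the same strain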; details: S. cerevisiae rad50 strain growth inhibition, stronger effect = higher value; at 50.0 µM unless noted
Procedure, shortened: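 Genetically altered yeast (DNA repair pathway); compound treatment; growth inhibition vs vehicle ctrl.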

[2] = NCI Yeast Anticancer Drug Screen. Data for the mec2-1 strain (AID 157); details: S. cerevisiae mec2-1 strain, stronger effect = higher value; at 50.0 µM unless noted
Procedure, shortened: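 Cells of the genetically defined mec2-1 yeast strain are incubated with test compound. Inhibition of growth is calculated against vehicle-treated controls.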

[3] = NCI Yeast Anticancer Drug Screen. Data for the sgs1 mgt1 strain (AID 161);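 further: 0% = growth of cultures given vehicle only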; details: S. cerevisiae sgs1 mgt1 strain, stronger effect = higher value; at 50.0 µM unless noted
Procedure, shortened: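 Mutant yeast exposed to compound; growth scored against vehicle-only wells.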

[4] = NCI Yeast Anticancer Drug Screen. Data for the cln2 rad14 strain (AID 165);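 further: 0% = growth equal to vehicle treated cultures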; details: S. cerevisiae cln2 rad14 strain, stronger effect = higher value; at 50.0 µM unless noted
Procedure, shortened: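 The screen exposed genetically defined yeast (cln2 rad14) to test compounds and scored growth inhibition relative to vehicle-treated controls.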

[5] = NCI Yeast Anticancer Drug Screen. Data for the bub3 strain (AID 167); details: S. cerevisiae bub3 mutant strain, stronger effect = higher value; at 50.0 µM unless noted
Procedure, shortened: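 Yeast carrying a defined mutation is treated with each compound, and growth is compared with that of vehicle-exposed cells to give inhibition.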

[6] = NCI Yeast Anticancer Drug Screen. Data for the mlh1 rad18 strain (AID 175); details: S. cerevisiae mlh1 rad18 strain growth inhibition, stronger effect = higher value; at 50.0 µM unless noted
Procedure, shortened: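 Compound-treated yeast growth, normalised to vehicle controls. Strain bears defined DNA repair mutations.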

Measured: growth inhibition

C=C1N(C=O)C(C)(C)N(O)C1(C)C
inactive: [1] 16.7% | [2] 15.7% | [3] 15.6% | [4] 28.1% | [5] 12.2% | [6] 10.9%

OCC1OC(n2cnc3c2NC=NC[C@H]3O)C(O)C1O (some centres undefined)
inactive: [1] 32.4% | [2] -3.8% | [3] 25.4% | [4] -7.55% | [5] 6.25% | [6] 25.8%

O=c1[nH]c(=O)c2cc(Cl)ccc2[nH]1
inactive: [1] 3.2% | [2] 6.75% | [3] -2.75% | [4] -37% | [5] 4.75% | [6] 0.65%

C=C(C)C(=NC(C)(C)C)Nc1ccc(C(=O)OCC)cc1
inactive: [1] -8.3% | [2] -5.6% | [3] -11.8% | [4] -21.2% | [5] -24.1% | [6] -45.6%

c1ccc2c(c1)ccc1c[n+]3ccccc3cc12
inactive: [1] 26.6% | [2] 23.1% | [3] 22.2% | [4] 44.5% | [5] 9.25% | [6] 61.9%

O=C(c1ccccc1)c1ccc2c(Cl)ccc3c2c1CC3
inactive: [1] -2.8% | [2] -21.3% | [3] -9.75% | [4] 12.8% | [5] 7.6% | [6] -8.45%

CC(C)=CCNc1ncnc2c1ncn2CCC(=O)O
inactive: [1] -23.9% | [2] -4.6% | [3] -57% | [4] -4.45% | [5] -9.85% | [6] -28.9%

OCCc1ccc2ccccc2n1
inactive: [1] 6.05% | [2] 14.2% | [3] 10.7% | [4] 6.2% | [5] -0.8% | [6] 3.5%

CC(=NCCCCN=C(C)c1cc(O)cc(Br)c1O)c1cc(O)cc(Br)c1O.[Co]
inactive: [1] 17.9% | [2] 17.9% | [3] 12.3% | [4] 6.45% | [5] 2.1% | [6] 24.4%

CNc1c(F)c(C#N)c(F)c(F)c1C#N
inactive: [1] 9.35% | [2] -6.95% | [3] -16.6% | [4] -8.95% | [5] 0.55% | [6] 1.75%

CCCN=C(N)C(C)=O
inactive: [1] 5.85% | [2] -4.9% | [3] -11.1% | [4] 4.85% | [5] 15.2% | [6] 2.1%

N/N=C1\C(=O)N(c2ccc(Cl)c(Cl)c2)C(=O)C1C(=O)Nc1ccc(Cl)c(Cl)c1 (centres undefined)
inactive: [1] -7.35% | [2] -19.4% | [3] -20.6% | [4] -16.4% | [5] -29.6% | [6] -31.1%

COc1cc(Cc2nccc3cc(OC)c(OC)cc23)c(C(C)=O)cc1OC
inactive: [1] 21.9% | [2] -22.9% | [3] 19.1% | [4] 14.1% | [5] 22% | [6] 22.4%

CSc1ccc2nncc(SC)c2c1
inactive: [1] 64.2% | [2] 7.05% | [3] 12.9% | [4] 40.1% | [5] 18% | [6] 40.9%

Cc1nc(Nc2ccc(Cl)cc2)c2cnn(-c3ccc(Cl)cc3)c2n1
inactive: [1] -1.9% | [2] -2.25% | [3] -7.95% | [4] -41% | [5] -2.3% | [6] -5.05%

O=C(Cc1ccccc1)SC(=O)Cc1ccccc1
inactive: [1] -0.05% | [2] 28.8% | [3] 18.6% | [4] -8.9% | [5] 39.4% | [6] 10%

O=C(O)C1(F)CC1(c1ccccc1)c1ccccc1 (centres undefined)
inactive: [1] -4.7% | [2] 9.7% | [3] 14.5% | [4] -38.2% | [5] 5.6% | [6] -7.8%

CC(=O)OC1CCC(C(C)(C)C)CC1 (centres undefined)
inactive: [1] -12.8% | [2] -41% | [3] -19.2% | [4] 2.5% | [5] -28.2% | [6] -15.8%

O=S(=O)(NCCSSCCNS(=O)(=O)c1ccccc1)c1ccccc1
inactive: [1] 45% | [2] 17.5% | [3] 51.6% | [4] 16.6% | [5] 23.6% | [6] 34.7%

COc1nc(NC2OC(COC(C)=O)C(OC(C)=O)C(OC(C)=O)C2OC(C)=O)c(N=CC=Nc2c(NC3OC(COC(C)=O)C(OC(C)=O)C(OC(C)=O)C3OC(C)=O)nc(OC)[nH]c2=O)c(=O)[nH]1 (centres undefined)
inactive: [1] -11.3% | [2] -8.45% | [3] -2.65% | [4] -16.8% | [5] -5.6% | [6] -11.5%

CCCCCCCCCC(OCC)OCC
inactive: [1] -25.1% | [2] -15.2% | [3] -11.6% | [4] -6.35% | [5] -31.4% | [6] -25.6%

CCCCCCn1ncc2c(N)ncnc21
inactive: [1] 10.4% | [2] 6.85% | [3] -1.3% | [4] -4% | [5] 29.8% | [6] -1.3%

COC(=O)c1cc(C)n(C)c(=O)c1CN
inactive: [1] -6.4% | [2] 4.85% | [3] -8.6% | [4] -22.4% | [5] -8.8% | [6] 0.8%

O=P(O)(O)OC1OC(CO)C(O)C(O)C1O (centres undefined)
inactive: [1] -16.5% | [2] -26.2% | [3] -3.9% | [4] -25.6% | [5] -24.8% | [6] -4.75%

CCC1NC(=O)C1NC(=O)OC (centres undefined)
inactive: [1] 23.6% | [2] -1.15% | [3] 22.6% | [4] 0.55% | [5] 12.6% | [6] 22.8%

C=CCOCn1cnc2c(N)ncnc21
inactive: [1] -35.9% | [2] -59.9% | [3] -24.1% | [4] -0.6% | [5] -11.3% | [6] -36%

CC(Cl)S(=O)(=O)c1ccccc1 (centres undefined)
inactive: [1] 7.45% | [2] -4.05% | [3] -17.9% | [4] -42.5% | [5] 8.35% | [6] -14.3%

COC(=O)c1ccccc1-c1ccccc1C(=O)O
inactive: [1] 1.2% | [2] -3.35% | [3] -5.45% | [4] -13.8% | [5] 8.3% | [6] -1.7%

CCC(/C=C/c1ccc(C)cc1)=N\NC(=O)c1ccccc1
inactive: [1] -0.25% | [2] -2.3% | [3] -1.1% | [4] 19.2% | [5] 3.35% | [6] 3.05%

CCCCCCC1OC(C)C(C)O1 (centres undefined)
inactive: [1] 30.8% | [2] 13.7% | [3] 23.9% | [4] -5.15% | [5] -3.95% | [6] 15.4%

Cc1nc(C(Cl)(Cl)Cl)[nH]c(=O)c1SCCO
inactive: [1] 12.8% | [2] -15.7% | [3] -9.05% | [4] 10.1% | [5] -2.4% | [6] -6.35%

CN(C)C(=O)NN1CCCCCC1
inactive: [1] 7.25% | [2] 13.9% | [3] -14.2% | [4] -14.7% | [5] 13.3% | [6] -13.3%

O=C(c1ccccc1)c1cccc(C(=O)c2ccccc2)c1
inactive: [1] -2.1% | [2] -11.3% | [3] -12.9% | [4] 4.65% | [5] 7.35% | [6] -16.6%

N#C/C(=C\c1ccccc1)c1cccc(F)c1
inactive: [1] 28.9% | [2] 24.6% | [3] 18.2% | [4] -4.05% | [5] 15.7% | [6] 11.4%

CCOC(C)(Cc1ccccc1[N+](=O)[O-])OCC
inactive: [1] 11.4% | [2] 4.3% | [3] -4.05% | [4] 2.5% | [5] -3.6% | [6] 18.5%

Cc1ccc(C)c(Nc2c(C)ccc(C)c2C(=O)O)c1
inactive: [1] -5.3% | [2] -1.05% | [3] 12.4% | [4] 14% | [5] -10.1% | [6] -12.6%

CN=C1CC2c3cc(OC)c(OC)cc3CCN2C2=C1C(=O)CC(C)(C)C2 (centres undefined)
inactive: [1] 17.1% | [2] 18.5% | [3] 15.1% | [4] -19% | [5] 36.4% | [6] 16.6%

O=[N+]([O-])c1cccnc1S(=O)(=O)c1ccccc1
inactive: [1] 36.9% | [2] 5.7% | [3] 12.2% | [4] 4.75% | [5] 6.2% | [6] -0.15%

CCCCCC[N+]1([O-])CC[N+]([O-])(CCCCCC)CC1 (centres undefined)
inactive: [1] -6.6% | [2] -7.9% | [3] -1.55% | [4] -43.4% | [5] 0.35% | [6] 7.35%
